For seven compounds, growth results are on record in PubChem BioAssay (NCI).

Each structure is given as a SMILES string. This is part of a sample that, as a whole, favours compounds with a hit. Of some 83,000 tested, about 20% had one in any assay.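 For each line, cells grew in 96-well plates with the test compound present at a single concentration for 48 hours.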 Values without a mark were called inactive. Calls of active or inactive are those of the source. How the source made its calls: active means growth percent below 10; inactive means the rest.

Holding throughout (experiment): NCI-60 one-dose screen, 48 h (100 = growth as untreated, 0 = no growth, -100 = all killed)
Details in all cases: 10 µM unless noted

Experiment [1] concerns DU-145 prostate.
Experiment [2] relates to K-562 leukemia.
Experiment [3] concerns MALME-3M melanoma.
Experiment [4] has as its system MDA-MB-231 breast.
Experiment [5] relates to RXF 393 renal.
The subject of experiment [6] is SF-268 CNS.
The test system of experiment [7] is SF-295 CNS.
Experiment [8] has as its system SF-539 CNS.
For experiment [9], the system named is UACC-257 melanoma.
Experiment [10] has as its system M14 melanoma.
The subject of experiment [11] is HCT-15 colon.
Experiment [12] relates to HT29 colon.
The test system of experiment [13] is SNB-75 CNS.
Experiment [14] deals with SNB-19 CNS.
The subject of experiment [15] is U251 CNS.
The test system of experiment [16] is PC-3 prostate.
The test system of experiment [17] is SK-MEL-5 melanoma.
Experiment [18] has as its system UACC-62 melanoma.
Experiment [19] has as its system LOX IMVI melanoma.
The subject of experiment [20] is SK-MEL-28 melanoma.

On to `Cc1ccc(C)c2c(C)c(C(=O)Nc3cccc(-n4cccn4)c3)oc12`, for which the growth in experiment [1] is 76.5% [50 µM]; in [2] it was 37.1% [50 µM]; in experiment [3], 67.6% [50 µM]; in experiment [4] it was 76.9% [50 µM]; in [5] it was 79.6% [50 µM]; in experiment [6], 67.4% [50 µM]. Further, the growth in experiment [7] was 66% [50 µM]; in [8], 85.2% [50 µM]; in experiment [9], 92.9% [50 µM]; in [10], 63.5% [50 µM]; in experiment [11], 49% [50 µM]; in [12], 48.2% [50 µM]. Also, the growth in [13] is 86.6% [50 µM]; in experiment [14], 87.2% [50 µM]; in experiment [15] it was 70.9% [50 µM]; in [16], 38.8% [50 µM]; in experiment [17], 44.3% [50 µM]; in experiment [18] it was 73.9% [50 µM]. Moreover, the growth is 62.2% [50 µM] in experiment [19] and 86.7% [50 µM] in [20].

Take `O=C(C1CCCCC1)[C@@H]1[C@]2(C(=O)NC3CCCCC32)[C@@H]2CCCN2[C@@]12C(=O)NC1CCC(Cl)CC12` (stereo not given in full): the growth in experiment [1] was -98% [100 µM] (active); in experiment [2], -66% [100 µM] (active); in [3], -66.4% [100 µM] (active); in experiment [4], -71.7% [100 µM] (active); in experiment [5], -66.6% [100 µM] (active); in [6], -77.4% [100 µM] (active). Besides, the growth in experiment [7] is -92.5% [100 µM] (active); in experiment [8], -93.3% [100 µM] (active); in experiment [9], -77.8% [100 µM] (active); in experiment [10] it was -83.2% [100 µM] (active); in experiment [11], -83.4% [100 µM] (active); in [12], -85.2% [100 µM] (active). Further, the growth in experiment [13] was -68.8% [100 µM] (active); in experiment [14], -92.5% [100 µM] (active); in experiment [15] it was -90.6% [100 µM] (active); in experiment [16] it was -87.9% [100 µM] (active); in experiment [17], -97.1% [100 µM] (active); in experiment [18] it was -95.4% [100 µM] (active). For the same compound, the growth in [19] was -83.4% [100 µM] (active); in experiment [20], -83% [100 µM] (active).

Regarding `CCN(CC)CCCN1C(=O)c2c(c(C)c3c(oc4ccc(OC)cc43)c2C)C1=O`, the growth was 112% in experiment [1]; 0.0716% (active) in experiment [2]; 97.1% in experiment [3]; 99.5% in [4]; 70.3% in [5]; 98.6% in experiment [6]. For the same compound, the growth was 110% in experiment [7]; 91.8% in experiment [8]; 103% in [9]; 104% in experiment [10]; 94.9% in experiment [11]; 90.9% in experiment [12]. Moreover, the growth is 109% in experiment [13]; 94.4% in [14]; 96.4% in [15]; 97.4% in experiment [16]; 75.1% in experiment [17]; 102% in [18]. Besides, the figures for the growth in experiment [19] and in experiment [20] were 96.9% and 94.1%, respectively.

For the compound `c1nc2ccc(-c3cc4ccc5[nH]ncc5c4c4c3CCCC4)cc2[nH]1`, the growth was 62.5% in [1]; 27.8% in experiment [2]; 28.8% in experiment [3]; 81.6% in experiment [4]; 62.6% in experiment [5]; 71.1% in experiment [6]. Further, the growth was 67.9% in experiment [7]; 48.7% in experiment [8]; 59.1% in [9]; 7.72% (active) in experiment [10]; 94.8% in experiment [11]; 58% in experiment [12]. The growth in experiment [13] was 71.2%; in experiment [14], 74.9%; in experiment [15], 77.3%; in experiment [16], 63.1%; in experiment [17], 67.4%; in experiment [18] it was 31.9%. Also, the growth in experiment [19] is 53.3%; in experiment [20], 41.7%.

For the compound `COc1ccc(/C=C/c2c(C(=O)/C=C/c3ccccc3)c(C)nc3ccccc23)cc1`, the growth in experiment [1] was 5.61% (active); in experiment [2], 6.28% (active); in [3] it was 17.8%; in experiment [4], 31.3%; in experiment [5], -23% (active); in experiment [6], 45.3%. Also, the growth in experiment [7] was 22.1%; in experiment [8] it was -39.5% (active); in experiment [9], 8.08% (active); in [10], 15.3%; in experiment [11], -26.2% (active); in experiment [12], 1.64% (active). Further, the growth is 29.4% in experiment [13]; 16.3% in experiment [14]; -59.9% (active) in experiment [15]; 26.9% in [16]; 21.2% in experiment [17]; 19.1% in experiment [18]. In addition, the values for the growth in experiment [19] and in experiment [20] were -82.3% (active) and 18.7%, respectively.

Turning to `Cc1ccc(-c2nc(SCc3nc4cc(Cl)c(Cl)cc4[nH]3)[nH]c(=O)c2C#N)cc1`, the growth was 91.6% in experiment [1]; 93.4% in experiment [2]; 95.6% in experiment [3]; 97.9% in [4]; 108% in experiment [5]; 91.6% in experiment [6]. For the same compound, the growth in experiment [7] was 104%; in experiment [8] it was 97.5%; in experiment [9], 91.3%; in experiment [10], 91.2%; in experiment [11], 104%; in experiment [12] it was 95.7%. Besides, the growth in experiment [13] is 87.2%; in experiment [14], 106%; in experiment [15], 98.7%; in [16], 94%; in experiment [17], 104%; in experiment [18], 99.5%. Besides, the growth in experiment [19] was 102%; in experiment [20], 111%.

On to `CCNc1ccc(-c2nc3ccccc3n3cccc23)cc1`, for which the growth was 86.7% in experiment [1]; 67.6% in experiment [2]; 92.2% in experiment [3]; 55.8% in experiment [4]; 87.7% in [5]; 83.9% in experiment [6]. The growth is 69% in experiment [7]; 93.5% in experiment [8]; 84.9% in experiment [9]; 77.9% in experiment [10]; 82.5% in experiment [11]; 80% in experiment [12]. Besides, the growth is 67.6% in [13]; 92.2% in experiment [14]; 82.9% in [15]; 68.9% in [16]; 71.2% in experiment [17]; 66.2% in [18]. The growth in [19] was 73.4%; in experiment [20] it was 86.5%.
